Out of some 69,000 compounds screened, about 8,600 (12%) showed an effect of 50% or more. Many of the other results were omitted from the sample, so strong results are more common in it than they were.

The assay has as its system Plasmodium berghei. The experiment in a line: Screen against P. berghei liver stage (PbLuc), transformed with Luciferase, at 10uM. The class given is functional, HepG2. Conditions: tested at 10 uM.
`C1CCC(c2nnc3sc(C4CCCO4)nn23)C1` (stereo not given): the INHIBITION is reported as 49.4%.

Turning to `CC(=O)N1CC2(CCCC2)c2ccccc21`, the INHIBITION is listed as 7.21%.

For `Cn1ccc(CN2CCC(c3ccccc3)CC2)cc1=O`, the INHIBITION was 38%.

In the case of `Cc1nc(CN2CCOCC3(CCN(c4ncccn4)CC3)C2)cs1`, the INHIBITION is recorded as 27.6%.

Consider `CCCc1n[nH]c(C2CN(C(=O)c3ccc[nH]3)CCO2)n1` (stereo not given), for which the INHIBITION worked out at 27.8%.

Take `CCOC(=O)C1(Cc2cccc(OC)c2)CCCN(Cc2ncc[nH]2)C1` (stereo not given): the INHIBITION is on record as 41.2%.

`CC(C)OCCN1CCc2cncnc2C1`: the INHIBITION is on record as 24.4%.

On to `CC(CNC(=O)c1cccc(-n2cccn2)c1)Cn1ccnc1` (stereo not given), for which the INHIBITION is listed as -13.6%.

For the compound `CC(NC(=O)N(C)CCCOc1ccc(F)cc1)c1nncn1C` (stereo not given), the INHIBITION is listed as -20%.

Turning to `O=C(C[C@@H]1COC[C@H]2CN(Cc3ccc(F)cc3)C[C@@H]12)N1CCCC1`, the INHIBITION is recorded as -21.1%.

As for `O=C(NCCc1ccccc1)N1C[C@@H]2C[C@H](C(=O)N3CCCC3)[C@H](C1)O2`, the INHIBITION was found to be 57.1%.

With `CNC(=O)[C@@H](c1ccccc1F)N1CCC[C@H]1C(=O)NC1CCCC1`, the INHIBITION is reported as -49.3%.

As to `CNC(=O)[C@@H]1C[C@@H](N)CN1C(=O)CCSCc1ccccc1`, the INHIBITION is given as -15.1%.

Take `COc1ccnc(N2CCN(Cc3nc(-c4ccoc4)no3)CC2)c1`: the INHIBITION amounted to 9.52%.

On to `Cc1occc1C(=O)N1CCc2c(CNc3ncccn3)cncc2C1`, for which the INHIBITION is reported as 4.27%.

In the case of `CCc1c(C(=O)N2CCN(CC(N)=O)CC2)cnn1C(C)(C)C`, the INHIBITION is 53.8%.

As to `Cc1nn(C)c2ncnc(NCc3nncn3C3CCCCC3)c12`, the INHIBITION was -58.1%.

As for `Cc1ccc(CN2CCc3ncnc(OC(C)C)c3CC2)s1`, the INHIBITION is recorded as -34.6%.

With `COc1ccccc1N1CC(NC(=O)Cn2cc(C)nn2)CC1=O` (stereo not given), the INHIBITION was -71.7%.

Take `CC(=O)NCCNC(=O)CN1CCCCC1Cn1cncn1` (stereo not given): the INHIBITION is given as -15.5%.

As for `Cc1ccc2c(c1)c(CNC(C)Cn1nc(C)cc1C)nn2C` (stereo not given), the INHIBITION is listed as 10.9%.

For `c1coc(-c2noc(CN3CCCC3Cn3cncn3)n2)c1` (stereo not given), the INHIBITION worked out at 31.8%.

For the compound `Cc1cc(C(=O)N(CC(=O)O)CC(C)C)ccc1F`, the INHIBITION is recorded as 40.9%.

On to `CCc1n[nH]c(C(=O)N2CCN(c3ccc4ccccc4c3)CC2)c1C`, for which the INHIBITION turned out to be 61.1%.

Consider `O=C(NCCCn1cccn1)C1COCC(=O)N1Cc1ccccc1` (stereo not given), for which the INHIBITION is on record as 49%.

In the case of `CC(C)(C)c1ncc(C(=O)NC(C(N)=O)c2ccccc2)s1` (stereo not given), the INHIBITION turned out to be 3.15%.

As to `CCc1c(O)nc2nc(N3CCOCC3)nn2c1C`, the INHIBITION worked out at 11%.

As to `O=C(c1cnccn1)N1CC[C@H]2C[C@@H](c3ccncn3)O[C@@H]2C1`, the INHIBITION is listed as 29.9%.

As for `CCOc1c(F)cccc1C(=O)N(CC)C(C)c1cccnc1` (stereo not given), the INHIBITION turned out to be 43.1%.

On to `CCN(CC)C(=O)CNC(=O)N1CCC(c2ccc(OC)cc2)C1` (stereo not given), for which the INHIBITION was found to be 21.7%.

`CCNc1cc2c(nn1)CCN(C(=O)CCc1c(C)noc1C)C2`: the INHIBITION is reported as 1.78%.

Consider `COCCN1CCC2(CC1)CC(NCc1cncn1C)c1ccccc12` (stereo not given), for which the INHIBITION turned out to be 54.1%.

As for `CC(NC(=O)NCCCN1CCCCCC1)c1nncn1C` (stereo not given), the INHIBITION came out at 30.2%.

Take `CC(=O)OC1CN(c2nc3c(C)cccc3s2)C1`: the INHIBITION was determined as -45.6%.

Take `CCn1cc(NC(=O)N2CCN(CCSc3ccccc3)CC2)cn1`: the INHIBITION is -32.35%.

On to `O=c1ccc2c(n1CC1CCOCC1)CCN(Cc1ccoc1)CC2`, for which the INHIBITION was 5.41%.

With `CN(C)CCCNC(=O)c1cc(-c2ccc3c(c2)CCO3)n[nH]1`, the INHIBITION came out at 54.5%.

Take `Cc1noc([C@@H]2CC[C@@H]3[C@@H](CCN3c3nnc(C)s3)O2)n1`: the INHIBITION is 50.4%.

On to `Cc1nc(N)c2ccc(C3CCCCN3)nc2n1` (stereo not given), for which the INHIBITION came to 29.35%.

For `CC(C)c1nsc(N2CCS(=O)(=O)CC2)n1`, the INHIBITION was determined as -16.3%.

For the compound `Cc1ccc(CNC2CCCc3c2cnn3C)s1` (stereo not given), the INHIBITION is on record as -10.8%.

Take `Clc1cccc(N2CCC(NCc3ncc[nH]3)C2)c1` (stereo not given): the INHIBITION was 34.1%.

For `COC1CCN(C(=O)COC(C)=O)CC(=O)N(C)c2ccccc21` (stereo not given), the INHIBITION was 32.1%.

In the case of `Cc1ccc(CCCC(=O)N2CCN(C3CCCN(C)C3)CC2)s1` (stereo not given), the INHIBITION is 15.7%.

`Cc1nn(C)c2cn(CC(=O)NC3CCSCC3)nc12`: the INHIBITION amounted to 19.8%.

In the case of `Cc1ccc(OCC(=O)NS(=O)(=O)c2c(C)noc2C)cc1C`, the INHIBITION is 6.14%.

As to `COc1ccc(CN2CCc3c(CNC(=O)CC#N)nn(C)c3C2)cc1`, the INHIBITION was 29.8%.

As for `Cc1cc(C(=O)NCCN2CCCCCC2)nn1C(C)(C)C`, the INHIBITION was 76.6%.

Consider `COCCN1CCC(C(=O)c2cc(F)ccc2F)CC1`, for which the INHIBITION came out at 5.03%.

As for `O=C(COCC1CC1)Nc1ncn(CC(=O)N2CCCCCC2)n1`, the INHIBITION is on record as -32.4%.

In the case of `CCOCCN1CCC(C(=O)c2cc(F)ccc2F)CC1`, the INHIBITION came out at 60.5%.

As for `CCc1ncnc(N2CCOCC2CCO)c1F` (stereo not given), the INHIBITION was 6.94%.

In the case of `OCCN1CC2(CCN(CC3CC3)CC2)c2ccccc21`, the INHIBITION is given as 26%.

In the case of `CCc1noc(CN(C)Cc2cc(Br)ccc2OC)n1`, the INHIBITION was 30.9%.

As for `COc1ccc2c(c1)C1(CCN(Cc3cnn(C)c3)CC1)N(C)CC2`, the INHIBITION is -72%.

`O=S(=O)(c1cc2ccccc2o1)N1CCCC1`: the INHIBITION worked out at 59.4%.

Consider `COC1COC2(CCN(Cc3ccccc3C)CC2)C1` (stereo not given), for which the INHIBITION is 37.1%.

Consider `O=C1CCCN1CCCC(=O)N1CCCC(Cc2cccnc2)C1` (stereo not given), for which the INHIBITION is 41.2%.

Turning to `COc1cccc(S(=O)(=O)N2CCn3cnc(COCC4CC4)c3C2)c1`, the INHIBITION is reported as 15.9%.

With `CCc1noc(CN(CC)C(=O)CC2C(=O)NCCN2CC(C)(C)C)n1` (stereo not given), the INHIBITION is on record as 13.7%.

Consider `COCCOCC(=O)N1CCC(O)(c2ccc3nc(C)ccc3c2)CC1`, for which the INHIBITION amounted to -18.5%.

As for `O=C(O)CCn1ccc2c(nnc3c(-c4ccc(F)cc4)cnn32)c1=O`, the INHIBITION is given as 63.6%.

For `Cn1nc(CNC(=O)C2CC2)cc1C1CC1`, the INHIBITION was -62.4%.

In the case of `CC1CN(CCC(=O)NCCc2cccnc2)Cc2ccccc2O1` (stereo not given), the INHIBITION came to 26.1%.

Consider `CN1CCN(Cc2ccccc2Oc2cncc(C(N)=O)n2)CC1`, for which the INHIBITION stood at 4.82%.

With `Cn1cc(-c2nnn3c2COC(CNCc2ccccn2)C3)cn1` (stereo not given), the INHIBITION is recorded as 46.3%.

For the compound `CCc1nccn1CCC(=O)N1C[C@@H]2CC[C@H]1CN(C(=O)N(C)C)C2`, the INHIBITION was 50.2%.

Regarding `NC(=O)C1CCN(c2nc3nccc(-c4ccncc4)c3c(=O)[nH]2)CC1`, the INHIBITION is recorded as 41.6%.

In the case of `O=C(NS(=O)(=O)c1c(Cl)cccc1Cl)c1cccc2c1OCCO2`, the INHIBITION is 12.3%.

Consider `O=C(COCC1CC1)Nc1ncccc1I`, for which the INHIBITION amounted to -2.98%.

The values above are taken from ChEMBL document CHEMBL4513216, “Probing the Open Global Health Chemical Diversity Library for Multistage-Active Starting Points for Next-Generation Antimalarials” (ACS Infect Dis, 2020).
